Screens deposited in PubChem BioAssay by National Center for Advancing Translational Sciences (NCATS).
TsaE inh: displaces an ADP probe from E. coli YjeE (TsaE). P0AF67. purified YjeE enzyme, qHTS inhibition assay. Potency, µM. hit rate 0.05% among 71,000. AID 605
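Purified YjeE (10 uM) with BODIPY Texas Red-labeled ADP probe (2 uM); compounds pin-transferred, 15 min at room temperature. Binding inhibition read as decreased fluorescence polarization; ADP titration as control.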
BRCT PPI red: inhibitors of human BRCA1 BRCT-phosphoprotein interaction (red fluorophore); hit rate 0.03% among 75,000; P38398; BRCT-phosphopeptide binding, red fluorescence polarization; AID 892; Potency, µM (highest dose often 76.9 µM), for inactives: at the highest dose activity change, negative = inhibition, hits mostly inhibitors; also: % is scaled to controls: 0 for no effect and ±100 for the full control effect
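Fluorescence polarization: 100 nM His-tagged BRCA1 BRCT with 100 nM TAMRA-labelled phospho-BACH1 decapeptide, phosphate buffer pH 7.3 with 150 mM NaCl, DTT, 0.01% Tween 20; 12 min RT. Binding inhibition seen as FP decrease.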
BRCT PPI green: inhibitors of human BRCA1 BRCT-phosphoprotein interaction (green fluorophore) | Potency, µM (highest dose often 76.9 µM), for the others: at the highest dose activity change, negative = inhibition, most hits filed as inhibitors | BRCA1 BRCT-phosphopeptide binding, green fluorescence polarization | AID 875 | hit rate 0.05% among 75,000 | P38398;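 also: potency is read from the fitted curve at half-maximal effect; plate controls were peptide without protein for full effect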
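Compounds were incubated for 12 min at room temperature with a complex of 100 nM fluorescein-tagged pBACH1 decapeptide and 250 nM His-tagged BRCT protein. Buffer was phosphate pH 7.3 with EDTA, DTT and Tween 20. Disruption of binding lowers the polarization signal.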
Pol III holo inh: inhibitors of bacterial DNA polymerase III holoenzyme | reconstituted DNA polymerase III holoenzyme replication, biochemical | Potency, µM (top dose mostly 57.1 µM), without a hit: at the top dose activity change, negative = inhibition | hit rate 0.25% among 71,000 | AID 603; also: potency is read from the fitted curve at half-maximal effect; % is scaled to controls: 0 for no effect and ±100 for the full control effect
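Reconstituted *E. coli* holoenzyme (0.35 nM Pol III, 1 nM beta, 154 nM SSB, 2 nM primase) was preincubated with compound for 15 min at RT. Synthesis on 1.4 nM ssM13Gori ran 35 min, then was stopped with PicoGreen/EDTA and read as dsDNA fluorescence.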
Active calls of the source: *; i = inactive; ? = inconclusive; . = no result shown; ! = repeats disagree; [ ] = remark or other dose. In the library only some 0.24% were active in any assay of this set; here they are far more common. Calls follow the shape of the dose curve; as a rule, active = well fitted curve in the direction sought with a large enough effect; inconclusive = small, poorly fitted or top-dose-only effect, or another doubt; inactive = no such curve, though single readings can be large; an effect the other way counts as inactive or inconclusive.

SMILES	TsaE inh	BRCT PPI red	BRCT PPI green	Pol III holo inh
NC(N)=Nc1ccc2[nH]c3c(c2c1)C[C@]1(O)[C@@H]2Cc4ccc(O)c5c4[C@]1(CCN2CC1CC1)[C@H]3O5	i	-1%	1%	-8%
CC(C)C[C@H]1C(=O)N2CCC[C@@H]2[C@]2(O)O[C@](NC(=O)[C@H]3C=C4c5cccc6[nH]cc(c56)C[C@H]4N(C)C3)(C(C)C)C(=O)N12	i	.	.	9%
C[C@@H]1[C@H]2C=C[C@@H]1[C@@H](c1c3ccc(=O)c(O)c-3oc3c(O)c(O)ccc13)[C@@H]2C(=O)O	i	?	?	0.13µM*
O=C1C2CC=CCC2C(=O)N1SC(Cl)(Cl)Cl (configuration not stated)	i	0%	1%	40µM*!
Cc1c2ccncc2c(C)c2c1[nH]c1ccccc12	i	-5%	-3%	7.9µM*
C=C(C)[C@@H]1CN[C@H](C(=O)O)[C@H]1CC(=O)O	i	.	.	-6%
COC(=O)[C@@H]1C[C@@H]1[C@@H](NP(=O)(c1ccccc1)c1ccccc1)c1ccccc1	i	.	.	14%
C[C@H](N)[C@H](O)c1ccc(O)c(O)c1	i	-1%[34.4 µM]	1%[34.4 µM]	5µM*
Ic1ccccc1CN[C@@H]1C2CCN(CC2)[C@H]1C(c1ccccc1)c1ccccc1	i	-1%	0%	-2%
CO[C@H]1[C@H](O)[C@H](O[C@@H]2[C@H](Oc3cccc4c(O)c5c(=O)oc6ccc(C)c7c(=O)oc(c34)c5c67)O[C@@H](C)[C@H](O)[C@H]2O)O[C@@H](C)[C@@H]1O	i	-2%[15.4 µM]	0%[15.4 µM]	3.2µM*
CC(C)Nc1ccc(Nc2ccccc2)cc1	100µM*	0%	3%	-4%
O=C1C[C@H]2OCCC=C3CN4CC[C@@]56c7ccccc7N1[C@@H]5[C@H]2[C@H]3C[C@@H]46	i	.	.	-6%
